# HCV inh: inhibitors of hepatitis C virus infection. Huh7.5.1 HCVcc-Cre infection, luciferase reporter, 44 h. Potency, µM (highest dose often 41.8 µM), without a hit: at the top dose activity change, negative = inhibition, most hits filed as inhibitors. 3.4% of 340,000 active. AID 651820; active = well fitted inhibition curve with a large enough effect; inconclusive = small, poorly fitted or top-dose-only effect, or another doubt; inactive = no such curve, though single readings can be large or run the other way; also: potency is read from the fitted curve at half-maximal effect
#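 Cells seeded at 1,000/well and cultured 4 h, then compounds added followed by HCVcc-Cre virus (~0.5 moi). After 44 h further culture, luciferase substrate was added, plates held 15 min at room temperature, and luminescence read for 15 sec.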
# Vaccinia Venus: vaccinia inhibition (Venus reporter); 0.46% of 330,000 active; AID 720580; Vaccinia virus Venus reporter expression, fluorescence; Potency, µM (titrated, usually from 36.5 µM), for the others: at the top dose activity change, negative = inhibition, usual class: inhibitors; calls by dose curve; tested in A549 cells; also: potency is read from the fitted curve at half-maximal effect; nearly all actives have a fitted effect of over 30% in size
# Lassa entry inh: inhibitors of Lassa virus binding or cell entry; Lassa virus pseudotype entry inhibition, cell reporter; Potency, µM (doses to about 37.9 µM), for inactives: top-dose activity change, negative = inhibition, usual class: inhibitors; 1.2% of 300,000 active; calls by dose curve; tested in HEK293 cells; also: potency is read from the fitted curve at half-maximal effect; nearly all actives have a fitted effect of over 50% in size
# MARV entry inh: Marburg virus entry inhibition | Marburg virus pseudotyped entry inhibition, cell reporter | AID 540276 | Potency, µM (highest dose often 37.8 µM), for inactives: top-dose activity change, negative = inhibition, usual class: inhibitors | 1.8% of 300,000 active; calls by dose curve; tested in HEK293 cells; also: potency is read from the fitted curve at half-maximal effect
# HCMV inh: inhibitors of human cytomegalovirus | HFF cells, HCMV-luciferase reporter, 72 h; stronger effect = lower value | activity change, negative = inhibition, % at 57.5 µM | 4.5% of 410,000 active | AID 1259415; in the data active = activity change below about -60%; inconclusive = no clear call, values can overlap the other calls; inactive = above about -39%
#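 Two-dose cell screen: HFF monolayers treated with compounds and infected with luciferase-expressing HCMV at 1 PFU/cell, 72 h at 37C, then lysed for luciferase measurement.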
# Vaccinia mCherry: inhibitors of vaccinia virus infection (mCherry reporter signal). Potency, µM (doses to about 36.5 µM), for the others: at the highest dose activity change, negative = inhibition, actives largely listed as inhibitors. AID 720579. Vaccinia virus mCherry reporter infection, fluorescence. 0.63% of 310,000 active; calls by dose curve; tested in A549 cells; also: potency is read from the fitted curve at half-maximal effect; nearly all actives have a fitted effect of over 35% in size
# The depositor's hits bear a star; i = inactive; ? = inconclusive; · = no result given; [ ] = another dose, or the depositor's remark. Only some compounds are listed: those with a hit (about 7.8% of all), similar ones and a draw of the others. % is scaled to controls: 0 for no effect and ±100 for the full control effect.
SMILES,HCV inh,Vaccinia Venus,Lassa entry inh,MARV entry inh,HCMV inh,Vaccinia mCherry
Nc1c(Cl)ncnc1N/N=C/c1ccc2ccccc2n1,4µM*,?,?,16µM*,-98*,2.8µM*
Cc1cc(Nc2ccc(C)c(C)c2)n2cnnc2n1,·,-5%,-1%[46.1 µM],-2%[46.1 µM],34,-11%
CC1CCCCN1C(=O)c1cc2nc(-c3ccccc3)cc(-c3ccccc3)n2n1 (stereo not given),11µM*,?,-26%,?,-21,?
O=C(NCc1nc2ccccc2[nH]1)C1=C[C@H](c2csc3ccccc23)C[C@H](OCc2ccc(CO)cc2)O1,?,-26%,·,·,-62*,-7%
O=C(Nc1ccncc1)c1c(F)c(F)c(F)c(F)c1F,-4%,?,1%,-1%,-11,6.3µM*
O=C(Nc1ccccc1)c1nc2ccccc2s1,-21%,-9%,11µM*,?,161,i
c1csc(-c2nc(N3CCOCC3)c3ccccc3n2)c1,11µM*,-20%,-26%,?,-8,18%
N=C1C(c2nc3ccccc3s2)=C(O)CN1Cc1ccccc1,?,?,-16%,?,46,?
Cc1ccc(C(CCN)c2ccco2)cc1 (stereo not given),-13%,·,7%,?,9,·
N#Cc1cc2ccncc2c2ccccc12,·,-8%,·,·,-39,i
CCOc1cc(/C=N/NC(=O)Cc2ccc(C(F)(F)F)cc2[N+](=O)[O-])ccc1O,-26%,-10%,-2%,2%,-61*,i
O=C(/C=C/c1ccc([N+](=O)[O-])cc1)c1ccccc(=O)c1O,7.9µM*,-28%,?,?,-95*,?
N#C/C(=C(/O)c1ccc([N+](=O)[O-])o1)c1nc2ccccc2[nH]1,2%,·,·,·,-74*,·
COc1ccc(-c2noc(CSc3nnc(Cc4ccccc4)n3-c3ccccc3)n2)cc1OC,·,-15%,6.3µM*,-22%[46.1 µM],-21,-13%
O=C(CCCN1C(=O)/C(=C\c2cccs2)SC1=S)Nc1ccccc1O,·,-29%,·,·,-93*,-15%
COc1ccc(C(CCN2CCOCC2)c2c(OC)cc(OC)c3c(-c4ccccc4)cc(=O)oc23)cc1 (stereo not given),32µM*,?,·,·,-27,-27%
Cc1cc(C)n2nc(SCC(=O)N3CC(C)CC(C)C3)nc2n1 (stereo not given),-10%,-10%,-6%,5%,-65*,-17%
CCSc1ncc(Cl)c(C(=O)N(Cc2ccc(C(C)(C)C)cc2)C2CCS(=O)(=O)C2)n1 (stereo not given),·,-17%,-28%[46.1 µM],?,?,-17%
Cn1nccc1C(=O)NCC1CCC2(CCN(Cc3cccc4ncccc34)CC2)O1 (stereo not given),·,1%,·,·,·,-4%
CCc1ccc(C=O)cc1,·,-5%,·,·,·,-9%
COc1ccc(-c2nc(-c3ccccc3)c(-c3ccc(O)cc3)[nH]2)cc1,·,-22%,-1%[46.1 µM],-17%[46.1 µM],47,?
Cc1ncc2c(c1CNC(=O)c1ccc3c(c1)OCO3)CCN(C(=O)/C=C/c1ccc(Cl)cc1)C2,·,15%,·,·,·,-3%
CCCCCCN1C=C/C(=C\C=C(C#N)C#N)c2ccccc21,?,33%,-30%,-14%,29,21%
COc1ccc(OC)c(NS(=O)(=O)c2ccc(-c3cc(C)no3)s2)c1,·,-29%,?,·,0,-26%
CCC(=O)c1ccc(OCC(O)CN(CCc2ccccc2)Cc2ccccc2)cc1 (stereo not given),?,?,16µM*,?,-39,?
SMILES,HCV inh,Vaccinia Venus,Lassa entry inh,MARV entry inh,HCMV inh,Vaccinia mCherry
CCC(=O)N1CCc2cc(Br)cc(S(=O)(=O)N3CCN(c4ccccc4OC)CC3)c21,·,-7%,0%[46.1 µM],1%[46.1 µM],-5,-9%
CCC(=O)Nc1nonc1-c1nc2ccccc2n1Cc1ccccc1,-9%,-27%,-9%,-12%,7,i
O=C(Nc1ccc(C(F)(F)F)cc1)c1cccn(Cc2ccc3c(c2)OC(F)(F)O3)c1=O,10µM*,·,-12%,?,-98*,·
COc1ccc(NC(=O)C(NS(=O)(=O)c2cccc3nsnc23)C(C)C)cc1 (stereo not given),·,14%,13%[46.1 µM],-7%[46.1 µM],-2,-10%
CCOC(=O)c1cc(-c2ccncc2)nc2c1c(C)nn2C,?,·,-17%,?,-3,·
CCCOc1ccc(CNC(=O)Cn2c(=O)oc3ccccc32)cc1,?,-1%,·,-3%[46.1 µM],6,-6%
CC(C)(C)N=Cc1cc(-c2ccccc2)sc1O,10µM*,-21%,0%,?,30,-13%
O=[N+]([O-])c1ccc2[nH]c3c(c2c1)CCCC3,11µM*,·,·,·,?,·
COc1cc(C)c(CN2C[C@H](Sc3nc4ccccc4[nH]3)C[C@H]2C(=O)N(C)C)cc1C,·,-20%,·,·,·,i
COc1ccc(C(CCN2CCOCC2)c2c(OC)cc(OC)c3ccc(=O)oc23)cc1 (stereo not given),2.8µM*,-10%,·,·,-19,-21%
O=[N+]([O-])c1c(Nc2ccc(O)cc2)cc(Cl)c2nonc12,7.1µM*,?,·,·,-100*,?
Cc1cc(=O)n(Cc2cccc(Cl)c2)c2c1c(C)nn2-c1ccccc1,·,-5%,-4%[46.1 µM],·,16,-6%
Cc1ccc(-c2nnc(-c3ccccc3)o2)cc1,14%,1%,10µM*,16µM*,108,-3%
CNC(=S)N/N=C(\C)c1ccc2c(c1)OCCO2,?,-22%,-1%,?,38,-19%
CCc1ccc(-n2c(=O)c3cccnc3n2CC(=O)Nc2cc(F)ccc2F)cc1,·,-7%[7.34 µM],?,·,-15,-11%[7.34 µM]
CC(C)Oc1ccc(CNC(=O)c2cnc3sc(N4CCCCCC4)nn3c2=O)cc1,·,-9%,-9%[46.1 µM],·,-5,-10%
CCOC(=O)c1noc2ncnc(N3CCN(c4cccc(C(F)(F)F)c4)CC3)c12,·,0%,-11%[46.1 µM],·,-27,i
CN(C)/C=N/c1ncc(C(=O)c2ccccc2)s1,4%,·,?,-5%,87,·
COC(=O)[C@@H]1CCCN1Cc1ccc2c(c1)CN(Cc1ccccc1F)CCO2,·,3%,·,·,·,-10%
COC(=O)c1ccc(NC(=O)c2nn(C)c3c2COc2ccccc2-3)cc1,·,8%,?,?,-71*,18%
COc1ccc(/C=N/NC(=O)c2cccnc2)cc1COc1ccc([N+](=O)[O-])c(C)c1,-68%,-30%,?,?,-76*,-21%
Cc1ccc(CCNc2nc3c(S(=O)(=O)c4ccc(C)cc4)nnn3c3ccsc23)cc1,·,-15%,14%[46.1 µM],·,32,i
